Laboratory results from publication PMC4336329 (PLoS ONE, 2015).
The whole screen tested about 310,000 compounds, of which about 14,000 (4.5%) showed an effect of 50% or more. Effects have a minus sign here. For the sample, strong results were picked, then their nearest neighbours and some compounds at random.

These compounds were tested against human ether-à-go-go-related gene (hERG) potassium channel (human, UniProt Q12809) (assay: primary screen, population patch clamp on CHO cells stably expressing hERG; higher = less effect of the substance).
Chain of human ether-à-go-go-related gene (hERG) potassium channel (Q12809 whole entry, looked up): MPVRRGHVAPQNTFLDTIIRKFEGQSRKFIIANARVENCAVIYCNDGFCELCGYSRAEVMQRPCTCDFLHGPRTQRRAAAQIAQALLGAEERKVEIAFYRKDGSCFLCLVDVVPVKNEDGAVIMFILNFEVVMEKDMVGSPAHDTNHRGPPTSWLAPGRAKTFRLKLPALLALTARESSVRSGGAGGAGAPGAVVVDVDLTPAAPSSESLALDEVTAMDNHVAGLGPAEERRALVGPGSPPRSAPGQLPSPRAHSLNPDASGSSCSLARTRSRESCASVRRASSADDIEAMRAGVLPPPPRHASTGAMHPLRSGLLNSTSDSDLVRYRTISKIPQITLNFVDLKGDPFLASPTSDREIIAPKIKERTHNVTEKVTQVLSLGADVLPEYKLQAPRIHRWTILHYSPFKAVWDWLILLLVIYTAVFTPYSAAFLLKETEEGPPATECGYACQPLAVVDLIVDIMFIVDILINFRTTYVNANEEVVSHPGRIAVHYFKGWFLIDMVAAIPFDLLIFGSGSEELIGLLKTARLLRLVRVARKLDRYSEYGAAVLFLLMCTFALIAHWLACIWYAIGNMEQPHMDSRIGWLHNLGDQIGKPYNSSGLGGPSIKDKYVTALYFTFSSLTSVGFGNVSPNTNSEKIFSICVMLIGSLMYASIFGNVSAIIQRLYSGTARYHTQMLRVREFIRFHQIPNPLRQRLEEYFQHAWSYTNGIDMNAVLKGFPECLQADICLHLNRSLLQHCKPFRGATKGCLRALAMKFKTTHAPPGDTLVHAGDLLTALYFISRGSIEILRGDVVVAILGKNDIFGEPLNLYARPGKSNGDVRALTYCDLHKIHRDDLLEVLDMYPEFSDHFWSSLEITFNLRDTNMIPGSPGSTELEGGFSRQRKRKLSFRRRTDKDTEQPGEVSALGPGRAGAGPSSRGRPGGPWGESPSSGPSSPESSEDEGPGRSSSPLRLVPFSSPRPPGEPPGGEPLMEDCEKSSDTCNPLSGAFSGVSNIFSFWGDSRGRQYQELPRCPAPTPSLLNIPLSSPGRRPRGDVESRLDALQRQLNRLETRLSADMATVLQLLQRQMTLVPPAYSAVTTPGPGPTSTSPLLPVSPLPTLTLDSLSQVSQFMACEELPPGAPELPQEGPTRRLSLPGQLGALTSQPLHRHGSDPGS
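Also: peak tail current of the secondary pulse compared with the same well before compound.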

| Compound | hERG current change (%, negative = inhibition) at 10uM |
| --- | --- |
| COC(=O)C1=C(c2c(C)noc2C)C[C@@H]2CC[C@H]1N2C(=O)NCCNC(C)=O | 22.2% |
| O=c1c2ccccc2ncn1C1CCCCC1 | -19.4% |
| Cc1ccc(S(=O)(=O)N2CCN(CC(=O)N/N=C/c3ccco3)CC2)cc1 | -33% |
| CCOC(=O)c1ccccc1NC(=O)c1cccc2c1C(=O)N(C1CCN(C(=O)OCC)CC1)C2 | -30.4% |
| COc1ccc(Nc2nc(N)c3ccccc3n2)c(OC)c1.Cl | -14.9% |
| CCOC(=O)C1=C(OCc2ccc(Cl)cc2)C2C=C(C)C=CC2N=C1 (stereo not shown) | -69.1% |
| CCCOc1cccc(C(=O)Nc2ccc3c(c2)OCCO3)c1 | 0.786% |
| O=C(COc1ccc(Cl)cc1Cl)N1CCCN(C(=O)COc2ccc(Cl)cc2Cl)CC1 | -47.2% |
| O=C(COc1ccc2ccccc2c1)N1CCN(C(=O)c2cccnc2)CC1 | -25% |
| OC(COc1ccccc1CNCc1cccnc1)CN1CCc2ccccc2C1 (stereo not shown) | -34.2% |
| COc1ccc(NC(=S)N(CCCN2CCOCC2)Cc2ccco2)cc1 | -7.89% |
| Cc1ccc(C(=O)CCC(=O)Nc2cccnc2)cc1C | 12.4% |
| C/C(=C\c1ccccc1)CN1CCC(C(=O)N2CCC(C)CC2)CC1.O=C(O)C(=O)O | -63% |
| Cc1cccc(-c2nc(CNC(=O)c3ccco3)cs2)c1 | -57.9% |
| Cc1ccc(-n2nnnc2SCc2ccc(C(=O)O)cc2)cc1C | -70.7% |
| CCOc1cccc(-c2c(C(=O)N/N=C(\C)c3ccncc3)nnn2-c2nonc2N)c1 | -43.6% |
| CN(C)S(=O)(=O)c1cc(C(=O)Nc2ccccc2C(=O)NC2CC2)ccc1Cl | -62.2% |
| CC(C)(C)NC(=S)NNC(=O)c1ccncc1 | 15.4% |
| COc1ccc(NC(C)=O)cc1NC(=O)CN1CCN(CC(=O)Nc2ccccc2Cl)CC1 | -53.3% |
| CC(=O)c1ccc(Nc2cc(C)nc3c(C)cc(C)cc23)cc1 | -45.7% |
| CNC(=O)C(=O)NCCN1CCN(S(=O)(=O)c2ccc3ccccc3c2)CC1 | 29.3% |
| CC(Oc1ccc(Br)cc1)C(=O)N(C)CC(=O)Nc1ccc(N2CCOCC2)cc1 (stereo not shown) | 2.99% |
| CC(=O)c1ccc(N2CCN(C(=O)CCC(=O)Nc3ccc4nc(N5CCN(C)CC5)cc(C)c4c3)CC2)cc1 | 20.3% |
| Cc1cc(OCC(O)CN)ccc1Cl (stereo not shown) | 8.74% |
| COc1ccc(NC(=O)CN(C)C(=O)c2cc(S(=O)(=O)N(C)C)ccc2N2CCCC2)cc1 | -13.8% |

| Compound | hERG current change (%, negative = inhibition) at 10uM |
| --- | --- |
| Cc1[nH]nc(-c2ccc(OCc3cnn(-c4ccccc4)c3)c(C)c2O)c1Oc1ccccc1 | 12% |
| Cc1cccc(C)c1NC(=O)C(c1cccs1)N(Cc1ccco1)C(=O)Cn1nnc2ccccc21 (stereo not shown) | 14.4% |
| O=C(NCc1ccco1)c1ccc(Cl)c(S(=O)(=O)N2CCCC2)c1 | -9.61% |
| O=C(Nc1nnc(S(=O)(=O)N2CCOCC2)s1)c1ccccc1Br | 4.05% |
| Cc1ccc(C(=O)N/C(=C/c2ccco2)C(=O)N2CCOCC2)cc1 | -12.7% |
| Cc1nc2ccc(S(=O)(=O)NCC(=O)NCc3ccc(Cl)cc3)cc2s1 | 17.4% |
| O=C(NCCN1CCOCC1)c1sc2cc(Cl)ccc2c1Cl | -10.3% |
| CN(Cc1ccccc1)C(=O)COC(=O)c1ccc(S(=O)(=O)N(C)C)cc1 | -2.9% |
| CCCc1cc(N2CCCC(C(=O)Nc3cc(Cl)ccc3OC)C2)n2ncnc2n1 (stereo not shown) | -70.8% |
| CCCCN1C(=O)/C(=C2/Sc3ccc(OC)cc3N2CC)SC1=S | 25.5% |
| COc1ccc(CNC(=O)C2CCCN(S(=O)(=O)c3ccc4c(c3)CCCN4C(C)=O)C2)cc1 (stereo not shown) | 4.76% |
| Cc1c(NC(=O)CN(c2ccc(F)cc2)S(=O)(=O)c2ccccc2)c(=O)n(-c2ccccc2)n1C | -0.664% |
| COC(=O)c1[nH]c(C)c(/C(O)=C2\C(=O)C(=O)N(CCN3CCOCC3)C2c2ccc(C)o2)c1C (stereo not shown) | -6.49% |
| CCOc1ccc(-n2c(SCC(N)=O)nnc2-c2ccco2)cc1 | -1.15% |
| COc1ccc2[nH]c(=O)c(CN(c3ccc(C)c(C)c3)S(C)(=O)=O)cc2c1 | 12.9% |
| COc1ccc(-n2cnc3cc(C(=O)N4CCC5(CC4)OCCO5)ccc32)cc1 | -42.8% |
| CCCN1CCC(=O)N([C@H](CSc2ccc(Br)cc2)c2ccccc2)CC1 | -76.2% |
| COc1ccc(-c2csc(COC(=O)C(C)(C)C)n2)cc1 | 18% |
| CCCc1nc(SCC(=O)Nc2nnc(SCC)s2)c2c(=O)n(C)c(=O)n(C)c2n1 | 3.68% |
| COc1ccccc1NC(=O)CNc1ccc(F)c(Cl)c1 | -11.7% |
| CCN1CCN(c2ccc(S(=O)(=O)N3CCCCC3)cc2NC(=O)Cc2c(Cl)cccc2Cl)CC1 | -38.6% |
| CCc1nn2c(=O)cc(CSCC(=O)Nc3ccccc3F)nc2s1 | 11.3% |
| O=C(CCC1N=C2c3ccccc3N=C(SCC(=O)NCc3ccco3)N2C1=O)NCc1ccco1 (stereo not shown) | 12.7% |
| O=C(Nc1ccc(Oc2ccc(NC(=O)c3ccco3)c(NC(=O)c3ccco3)c2)cc1)c1ccco1 | -13.5% |
| CCN(CC(=O)NCc1ccc(Cl)cc1)C(=O)/C=C/c1ccc(Cl)c([N+](=O)[O-])c1 | -67.6% |

| Compound | hERG current change (%, negative = inhibition) at 10uM |
| --- | --- |
| Cc1cc(N2CCC(C(=O)Nc3ccc(F)cc3)CC2)nc(-c2ccccc2)n1 | -32.9% |
| CCCCNC(=O)CSc1nc2cc3c(cc2c(=O)n1CCCC(=O)NCCc1ccc(OC)c(OC)c1)OCO3 | 1.71% |
| O=C(CN1CCOCC1)N1N=C(c2cccs2)CC1c1cccs1 (stereo not shown) | 18.9% |
| Cc1ccc(C(=O)NCC(=O)OCCOc2cccc(Cl)c2)cc1 | -7.72% |
| Cc1csc(=O)n1CC(=O)OCc1nnc(-c2ccc(Cl)cc2)o1 | -2.32% |
| O=C(CCC1CCCC1)N[C@@H](Cc1ccc(O)cc1)C(=O)O | 28.8% |
| CCn1c(N2CCN(S(=O)(=O)CC)CC2)nc2ccccc21 | -37.7% |
| CN1CCN(C(CNS(=O)(=O)c2ccc(Br)cc2)c2ccc3c(c2)OCO3)CC1 (stereo not shown) | -79.8% |
| COc1ccc(C)cc1NC(=O)CN1CCN(c2ccccn2)CC1 | -11.7% |
| COc1cccc(/C=C2/Sc3ccc(C(=O)NCCCN4CCCC4)cc3NC2=O)c1 | -59.8% |
| COc1ccc(C(=O)C2CN(C)CC2C(=O)c2ccc(OC)cc2)cc1 (stereo not shown) | -57.9% |
| COc1ccc(OCC(O)CN(C2CCCCC2)C2CCCCC2)cc1.Cl (stereo not shown) | -59.5% |
| COc1ccc(NC(=O)C(=O)NCCN2CCN(C(=O)c3ccc(C)cc3)CC2)cc1 | -75.4% |
| O=C(CNC(=O)OCc1ccccc1)NCC(=O)Nc1ccc(Br)cc1C(=O)c1ccccc1 | -56% |
| COc1ccc(NC(=O)COC(=O)c2c3c(nc4ccccc24)CCCC3)cc1Cl | 9.73% |
| O=C1Nc2ccccc2N(O)N1c1ccc(S(=O)(=O)N2CCCCCC2)cc1 | 1.75% |
| COc1cc(-c2noc(C)c2C#CCO)cc(OC)c1OC | 6.47% |
| CC(C)COC(=O)N1CC(O)CC1C(=O)O (stereo not shown) | 25.3% |
| CCOc1ccc(CN2CCC(n3nccc3NC(=O)C3CC3)CC2)cc1CO | -57.1% |
| CN(C)S(=O)(=O)c1cccc(NC(=S)N/N=C/C(c2ccccc2)c2ccccc2)c1 | 1.1% |
| COc1cc(C(=O)OCC(=O)Nc2ccc(C)cc2)cc(OC)c1OC | 28.7% |
| O=C(CC1OC(=O)c2ccccc21)Nc1cc(Cl)ccc1N1CCCC1 (stereo not shown) | -8.18% |
| CCCN1CCC(=O)N([C@H](CSc2ccc(C)cc2)c2ccccc2)CC1 | -76% |
| O=C(NCC(=O)N1CCN(C(=O)c2ccco2)CC1)c1cccc(Cl)c1 | -48.6% |
| Cn1c(=O)c2c(nc(CN3CCOCC3)n2CCc2ccccc2)n(C)c1=O | 7.53% |

| Compound | hERG current change (%, negative = inhibition) at 10uM |
| --- | --- |
| CCCN(CC(=O)Nc1cccc(Br)c1)CC(=O)Nc1ccc(F)c(F)c1F | -10.1% |
| CCCc1ccc(OCC(O)CN2CCN(CCO)CC2)cc1.Cl (stereo not shown) | -13.7% |
| CCc1cc(=O)oc2cc(C)cc(OC(C)C(=O)NC3CCN(Cc4ccccc4)CC3)c12 (stereo not shown) | -32.8% |
| COC1=CC(=O)C(O)=C(CCCCCCC/C=C/CCCCCCCC2=C(O)C(=O)C=C(OC)C2=O)C1=O | -3% |
| COc1ccccc1Oc1nc(C)c(C(C)=O)cc1C#N | 14.8% |
| CCCN(CCC)CCCNC(=S)Nc1ccc2nc3n(c(=O)c2c1)CCCCC3 | 6.36% |
| Cn1nc(C(=O)NC2CCCCC2)c2ccccc2c1=O | -15.3% |
| Cc1ccc2c(CN3CCN(Cc4ccccc4)CC3)cc(=O)oc2c1C | -55.3% |
| CC1CC(c2ccccc2)n2nc(N3C(=O)c4ccccc4C3=O)nc2N1 (stereo not shown) | 12.4% |
| COc1ccc(NC(=O)Cn2c(=O)cnc3ccccc32)cc1S(=O)(=O)N1CCCCC1 | -10.9% |
| Cc1cc(C)cc(OCC(=O)O/N=C(\N)c2ccccc2Cl)c1 | -13.6% |
| CC1(c2ccc(OC(F)F)cc2)NC(=O)N(CC(=O)Nc2ccc(S(N)(=O)=O)cc2)C1=O (stereo not shown) | 1.64% |
| Cc1cc(C)nc(N2CCC(C(=O)NCc3ccccc3)CC2)n1 | 3.44% |
| COc1cc(/C=C/C(=O)NCc2cccnc2)cc(OC)c1OC | 0.841% |
| Cc1cc(C[n+]2cc(Br)ccc2N)c2ncccc2c1.[Br-] | -68% |
| Nc1c(Cl)ncnc1NCC(O)CO (stereo not shown) | 17.7% |
| Cc1ccccc1N1CC(C(=O)Nc2ccc(S(=O)(=O)N3CCCC3)cc2)CC1=O (stereo not shown) | 3.59% |
| CCOc1ccc2nc(NCCNC(=S)NCCCN(C)C)c(C#N)cc2c1 | 1.89% |
| CN(CC(=O)NCCCN1CCOCC1)S(=O)(=O)c1ccc(F)cc1 | 15.4% |
| O=C(Cn1[nH]c(=O)c2ccccc2c1=O)N1CC=C(c2ccccc2)CC1 | -4.76% |
| CCN1CCN(c2ncc(C(=O)Nc3cc(Cl)ccc3OC)c3ccccc23)CC1 | -61.5% |
| CC1(C)Cc2nc3oc4c(=O)n(CC(=O)Nc5ccccc5)cnc4c3cc2CO1 | 5.24% |
